Screening results deposited in PubChem by National Center for Advancing Translational Sciences (NCATS).
Shown are actives, neighbours in structure and some others; about 9% of the full set was active somewhere.
HTT aggregate: qHTS Multiplex Assay to Identify Dual Action Probes in a Cell Model of Huntington: Aggregate Formation (GFP); Potency, µM (highest dose often 46.1 µM), for the others: at the top dose activity change, negative = inhibition, most hits filed as inhibitors; PC12 HttQ103-GFP aggregates, Acumen cytometry, 40 h; 220,000 tested, 1.1% active; further: on the % scale 0 is the no-effect control and ±100 the full control effect; nearly all actives have a fitted effect of over 60% in size
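Ecdysone-promoter PC12 model expressing HTT exon 1 Q103 fused to GFP, induced by tebufenozide at 100 nM final. Compounds titrated; aggregates sized 1–25 µm scored on a 488 nm laser cytometer.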
Lamin A splicing: qHTS Assay for Modulators of Lamin A Splicing. Potency, µM (top dose mostly 46.1 µM), without a hit: at the top dose ratio change, negative = inhibition, most hits filed as inhibitors. 200,000 tested, 0.01% active. HeLa LMNA splicing GFP/RFP minigene ratio, 48 h. AID 1487, 2009; active means well fitted inhibition curve with a large enough effect in the signal ratio, with a control signal flat, not every such curve was filed as active; inconclusive means small, poorly fitted or top-dose-only effect, or effect the other way, or a change in a side signal; the % refers to the signal ratio; further: on the % scale 0 is the no-effect control and ±100 the full control effect
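S3 HeLa stable clones carrying a lamin A-EGFP splicing minigene plus DsRed2 were seeded at 600 cells/well in Opti-MEM with 2% FBS, pin-dosed and incubated 48 h at 37°C. Acumen cytometry (488 nm) gave the GFP/RFP total-intensity ratio.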
HPGD block: qHTS Assay for Inhibitors of HPGD (15-Hydroxyprostaglandin Dehydrogenase); 15-hydroxyprostaglandin dehydrogenase [NAD(+)] (Homo sapiens), P15428; purified HPGD, NADH fluorescence kinetic, PGE2 substrate; Potency, µM, for the others: at the top dose activity change, negative = inhibition, hits mostly inhibitors; 150,000 tested, 4.3% active; active means well fitted inhibition curve with a large enough effect, not every such curve was filed as active; inconclusive means small, poorly fitted or top-dose-only effect, or another doubt; inactive means no such curve, though single readings can be large or run the other way; further: on the % scale 0 is the no-effect control and ±100 the full control effect
Target sequence (P15428 whole entry, looked up): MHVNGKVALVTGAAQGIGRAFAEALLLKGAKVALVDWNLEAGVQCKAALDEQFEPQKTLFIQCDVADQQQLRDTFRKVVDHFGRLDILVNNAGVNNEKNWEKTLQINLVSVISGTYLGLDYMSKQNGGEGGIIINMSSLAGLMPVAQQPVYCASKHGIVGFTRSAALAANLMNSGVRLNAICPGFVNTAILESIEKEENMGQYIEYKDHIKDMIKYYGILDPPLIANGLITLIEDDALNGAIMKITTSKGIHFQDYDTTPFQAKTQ
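NADH formation kinetics: reaction with 30 uM PGE2 and 1 mM NAD+ (final), 20 nM enzyme, Tris-HCl pH 8 with Tween 20, after 15 min compound preincubation at room temperature. Fluorescence change, last versus first of five reads.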
HTT cytoprotect: qHTS Multiplex Assay to Identify Dual Action Probes in a Cell Model of Huntington: Cytoprotection (ATP) | 230,000 tested, 0.14% active | Potency, µM (titrated, usually from 56.4 µM), inactives show cytoprotection (ATP increase), hits mostly activators | PC12 HTT-Q103 induced, cytoprotection, ATP luminescence, 40 h; further: % of control where 0% means no effect; nearly all actives have a fitted effect of over 45% in size
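PC12 cells with ecdysone-inducible HTT exon 1 Q103-GFP, induced with 100 nM tebufenozide and co-treated with library compounds in a dose series (1536-well, 1500 cells/well). Cytoprotection read as ATP content by ATPlite luminescence.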
ALDH1A1 block: qHTS Assay for Inhibitors of Aldehyde Dehydrogenase 1 (ALDH1A1) | 220,000 tested, 7.3% active | Potency, µM (doses to about 75.3 µM), for the others: at the top dose activity, negative = inhibition, actives largely listed as inhibitors | Aldehyde dehydrogenase 1A1 (Homo sapiens), P00352 | Purified ALDH1A1, NADH fluorescence, propionaldehyde substrate; active means well fitted inhibition curve with a large enough effect, not every such curve was filed as active; inconclusive means small, poorly fitted or top-dose-only effect, or another doubt; inactive means no such curve, though single readings can be large or run the other way;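 further: plate controls were no enzyme wells and a reference inhibitor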
Luc counter: Counterscreen for Luciferase (Kinase-Glo TM) Inhibition | Luciferin 4-monooxygenase (Photuris pensylvanica), Q27757 | Potency, µM (series often up to 38.3 µM), for the others: at the highest dose activity change, negative = inhibition, hits mostly inhibitors | AID 1379, 2008 | Kinase-Glo luciferase, ATP luminescence, 8 min | 200,000 tested, 0.28% active; further: on the % scale 0 is the no-effect control and ±100 the full control effect; nearly all actives have a fitted effect of over 60% in size
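Light output from Kinase-Glo luciferase with luciferin and 10 uM ATP in 50 mM imidazole pH 7.2, KCl, MgCl2, Tween 20, BSA; compound pin-delivered, 8-min ambient incubation, then luminescence read.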
* hit, by the source's call; ! = not confirmed by another sample; [ ] = dose if it differs, or a comment. Unless noted, the call rests on the fitted dose curve; in most records, active means well fitted curve in the direction sought with a large enough effect; inconclusive means small, poorly fitted or top-dose-only effect, or another doubt; inactive means no such curve, though single readings can be large; an effect the other way counts as inactive or inconclusive. Potency means the concentration at half of the fitted maximal effect.

COc1ccc(CCNc2oc(Cc3cccc4ccccc34)nc2C#N)cc1OC was read as HTT aggregate 13%, Lamin A splicing inconclusive, HPGD block -28%, HTT cytoprotect -12%[0.074 µM], ALDH1A1 block 7.1µM* and Luc counter 0%.
For O=C(OCn1ncc(Cl)c(Cl)c1=O)c1cccc(C(F)(F)F)c1 the results were HTT aggregate 0%, Lamin A splicing inconclusive, HPGD block 18µM*, HTT cytoprotect 15%, ALDH1A1 block 0.63µM* and Luc counter 4%.
`CC(OC(=O)C1CC1)C(=O)Nc1ccc([N+](=O)[O-])cc1Cl` (configuration not stated) gave HTT aggregate -5%, HTT cytoprotect 3.5µM*, ALDH1A1 block 7% and Luc counter -3%.
Screening O=C1/C(=C\c2ccc(-c3ccccc3Cl)o2)SC(=S)N1CC1CCCO1 (configuration not stated) returned HTT aggregate 20%, Lamin A splicing -7%, HPGD block -19%, HTT cytoprotect 5%, ALDH1A1 block 1.4µM* and Luc counter 0%.
`COc1ccc(N2CCC(CNC(=O)Nc3ccc(Cl)cc3)C2)cc1` (configuration not stated) gave HTT aggregate inconclusive, Lamin A splicing inconclusive, HTT cytoprotect -9%, ALDH1A1 block 5.6µM* and Luc counter 5%.
Cc1cccc(OCCNC(=O)c2ccc(Oc3ccc(C(F)(F)F)cc3[N+](=O)[O-])cc2)c1 was read as HTT aggregate -27%, Lamin A splicing -18%, HPGD block -24%, HTT cytoprotect -7%, ALDH1A1 block 4% and Luc counter -4%.
COc1ccc(OCCNC(=O)C(Cc2c[nH]c3ccccc23)NC(C)=O)cc1 (configuration not stated) was read as HTT aggregate 13%, Lamin A splicing 6%[9.22 µM], HTT cytoprotect -11%, ALDH1A1 block 6% and Luc counter 2%.
Screening COc1ccc(-c2nnc(SCC(=O)NCCC(C)C)nc2-c2ccc(OC)c(OC)c2)cc1OC returned Lamin A splicing -11%[46 µM].
`N#Cc1c(NC(=O)CSc2nnc(-c3ccncc3)n2CC2CCCO2)sc2c1CCCC2` (configuration not stated) gave HTT aggregate 12%, Lamin A splicing inconclusive, HPGD block -7%, HTT cytoprotect -15%, ALDH1A1 block inconclusive and Luc counter 1%.
Screening COc1cccc(NC(=O)n2nc(N)cc2-c2ccc(Cl)cc2)c1 returned HTT aggregate -24%, Lamin A splicing -7%, HPGD block -4%, HTT cytoprotect 5%, ALDH1A1 block 9% and Luc counter 4%.
COc1ccccc1C(=O)C1CCCN(C(=O)CCc2ccccn2)C1 (configuration not stated) was read as HTT aggregate -33%, HTT cytoprotect 5%, ALDH1A1 block 18µM* and Luc counter 8%.
`Cc1cccc(-c2nsc(SCC(=O)NCc3ccc4c(c3)OCO4)n2)c1` gave HTT aggregate 28%, Lamin A splicing inconclusive, HPGD block -7%, HTT cytoprotect 5%[10 µM], ALDH1A1 block 4% and Luc counter 3%.
`N#Cc1ccccc1OCC(=O)NCC1(N2CCCCC2)CCCCC1` gave HTT aggregate 4%, HTT cytoprotect -26%, ALDH1A1 block 0% and Luc counter -5%.
`Cc1cc(/C(N)=N/OC(=O)Nc2ccccc2)no1` gave HTT aggregate -21%[9.22 µM], HTT cytoprotect 6%[10 µM] and ALDH1A1 block inconclusive.
Cc1ccc(S(=O)(=O)Cn2nnnc2C(C(C)C)N2CCc3ccccc3C2)cc1 (configuration not stated) was read as HTT aggregate -2%, Lamin A splicing 10%, HPGD block -29%, HTT cytoprotect 9%, ALDH1A1 block 10µM* and Luc counter 0%.
`Cc1ccccc1-n1c(=O)/c(=C\c2ccco2)s/c1=C(/C#N)C(=O)Nc1ccccc1` gave HTT aggregate 11%, Lamin A splicing 5%, HPGD block -14%, HTT cytoprotect -8%, ALDH1A1 block 20µM* and Luc counter -1%.
Screening Cc1ccc(S(=O)(=O)NC(=O)c2ccccc2)cc1C(C)C returned HTT aggregate inconclusive, Lamin A splicing 22%[46 µM], HTT cytoprotect 2.8µM*, ALDH1A1 block 2% and Luc counter -2%.
Cc1nc(N2CCN(C(=O)c3ccco3)CC2)c2c3c(sc2n1)CCC3 was read as HTT aggregate -26%, Lamin A splicing inconclusive, HPGD block 28µM*, HTT cytoprotect -7%, ALDH1A1 block inconclusive and Luc counter -6%.
Screening COC(=O)c1ccccc1NC(=S)NC(NC(=O)COc1ccccc1)C(Cl)(Cl)Cl (configuration not stated) returned HTT aggregate -1%, Lamin A splicing inconclusive, HPGD block 22µM*, HTT cytoprotect 17%, ALDH1A1 block inconclusive and Luc counter -3%.
Screening N#Cc1c2nc3ccccc3nc2n2cc(NC(=O)c3ccc(F)cc3)ccc12 returned HTT aggregate 8%, Lamin A splicing 4%, HPGD block inconclusive, HTT cytoprotect -3%[10 µM], ALDH1A1 block 14% and Luc counter inconclusive.
`COc1ccc(C2=CC(c3ccc(OC)c(OC)c3)NC(=S)N2)cc1` (configuration not stated) gave HTT aggregate 17%, Lamin A splicing inconclusive, HPGD block inconclusive, HTT cytoprotect 12%, ALDH1A1 block inconclusive and Luc counter -1%.
Screening O=C(CN1CCC(c2nc3ccccc3s2)CC1)N1CCCCC1 returned HTT aggregate 17%, HTT cytoprotect -87%, ALDH1A1 block inconclusive and Luc counter 2%.
For CCOC(=O)C1C(=O)C=C(c2ccc(C)cc2)CC1c1ccco1 (configuration not stated) the results were HTT aggregate -32%, Lamin A splicing 17%[0.0737 µM], HPGD block -19%, HTT cytoprotect -24%, ALDH1A1 block inconclusive and Luc counter -4%.
`O=C(CSCc1ccccc1)Nc1ccc(F)cc1F` gave HTT aggregate 21%, HTT cytoprotect 16%, ALDH1A1 block 24µM* and Luc counter 1%.
Screening CC(NC(=O)C(=O)NCC1CCCO1)c1ccccc1 (configuration not stated) returned HTT aggregate 9%, Lamin A splicing 2%[46 µM], HTT cytoprotect 4%[10 µM], ALDH1A1 block 6% and Luc counter 3%.
Screening CCN(CC)S(=O)(=O)c1ccc(NN)nc1 returned HTT aggregate -14%, Lamin A splicing inconclusive, HTT cytoprotect 4%, ALDH1A1 block -7% and Luc counter -1%.
